In publication PMC11006913 one finds binding signal data, which are given here for five sequences.

Numbering of substitutions follows the chain as printed.

Experiment in all cases: PBM; 200 nM protein, PBS
Holding throughout (conditions): dsDNA, one strand shown

Experiment [1] has as its target HOXB9 (Homo sapiens, UniProt P17482 171-250, T197M).
Experiment [2] deals with HOXC9 (Homo sapiens, UniProt P31274 178-260, K195R).
Experiment [3] deals with HOXA7 (Homo sapiens, UniProt P31268 116-202).
Chain of HOXA7 (Homo sapiens, UniProt P31268 116-202) (P31268 116-202): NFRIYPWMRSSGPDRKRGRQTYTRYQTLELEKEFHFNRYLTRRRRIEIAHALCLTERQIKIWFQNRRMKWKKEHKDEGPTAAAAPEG
Experiment [4] concerns the target HOXC10 (Homo sapiens, UniProt Q9NYD6 254-340).
In experiment [5] the target is HOXB6 (Homo sapiens, UniProt P17509 132-218, K202E).
Chain of HOXB6 (Homo sapiens, UniProt P17509 132-218, K202E) (P17509 132-218 K202E): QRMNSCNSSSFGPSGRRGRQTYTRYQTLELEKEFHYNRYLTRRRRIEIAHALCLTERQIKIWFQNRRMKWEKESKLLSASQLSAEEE
The target of experiment [6] is HOXB9 (Homo sapiens, UniProt P17482 171-250).
Chain of HOXB9 (Homo sapiens, UniProt P17482 171-250) (P17482 171-250): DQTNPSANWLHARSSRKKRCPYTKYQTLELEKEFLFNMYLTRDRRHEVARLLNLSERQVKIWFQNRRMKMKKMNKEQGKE
Experiment [7] has as its target HOXC9 (Homo sapiens, UniProt P31274 178-260).
Experiment [8] concerns the target HOXD13 (Homo sapiens, UniProt P35453 263-343, T313R).
Experiment [9] deals with HOXC9 (Homo sapiens, UniProt P31274 178-260, R193K).
Chain of HOXC9 (Homo sapiens, UniProt P31274 178-260, R193K) (P31274 178-260 R193K): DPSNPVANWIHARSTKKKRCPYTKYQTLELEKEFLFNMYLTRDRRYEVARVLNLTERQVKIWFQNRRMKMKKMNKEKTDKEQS
Experiment [10] addresses HOXD13 (Homo sapiens, UniProt P35453 263-343).
Experiment [11] deals with HOXC10 (Homo sapiens, UniProt Q9NYD6 254-340, K271E).
Chain of HOXC10 (Homo sapiens, UniProt Q9NYD6 254-340, K271E) (Q9NYD6 254-340 K271E): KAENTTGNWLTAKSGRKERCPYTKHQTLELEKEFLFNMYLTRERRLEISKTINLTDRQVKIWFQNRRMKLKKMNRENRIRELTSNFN
Experiment [12] deals with VAX1 (Homo sapiens, UniProt Q5SQQ9 86-172).
Chain of VAX1 (Homo sapiens, UniProt Q5SQQ9 86-172) (Q5SQQ9 86-172): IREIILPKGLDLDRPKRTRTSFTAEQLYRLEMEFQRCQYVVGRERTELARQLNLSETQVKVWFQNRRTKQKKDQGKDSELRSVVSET
Experiment [13] concerns the target HOXD13 (Homo sapiens, UniProt P35453 263-343, T313A).
The target in experiment [14] is HOXB9 (Homo sapiens, UniProt P17482 171-250, R186Q).
Chain of HOXB9 (Homo sapiens, UniProt P17482 171-250, R186Q) (P17482 171-250 R186Q): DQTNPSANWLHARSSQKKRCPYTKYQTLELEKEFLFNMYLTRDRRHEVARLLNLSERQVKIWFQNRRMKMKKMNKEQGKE
Experiment [15] has as its target HOXC9 (Homo sapiens, UniProt P31274 178-260, R222W).
Experiment [16] deals with VAX1 (Homo sapiens, UniProt Q5SQQ9 86-172, T142I).
Chain of VAX1 (Homo sapiens, UniProt Q5SQQ9 86-172, T142I) (Q5SQQ9 86-172 T142I): as the sequence (Q5SQQ9 86-172) above, with T57I counted along it
Experiment [17] addresses HOXA7 (Homo sapiens, UniProt P31268 116-202, W177C).
The target in experiment [18] is HOXA4 (Homo sapiens, UniProt Q00056 201-287, W262F).
Chain of HOXA4 (Q00056 201-287 W262F): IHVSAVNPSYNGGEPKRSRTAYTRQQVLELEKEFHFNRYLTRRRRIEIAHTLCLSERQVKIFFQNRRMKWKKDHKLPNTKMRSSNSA
Experiment [19] deals with VAX1 (Homo sapiens, UniProt Q5SQQ9 86-172, K157R).
Chain of VAX1 (Homo sapiens, UniProt Q5SQQ9 86-172, K157R) (Q5SQQ9 86-172 K157R): as the sequence (Q5SQQ9 86-172) above, with K72R counted along it
Experiment [20] concerns the target HOXB6 (Homo sapiens, UniProt P17509 132-218).
The target in experiment [21] is T1, VENTX (Homo sapiens, UniProt O95231 78-163, R121Q).
T1 sequence: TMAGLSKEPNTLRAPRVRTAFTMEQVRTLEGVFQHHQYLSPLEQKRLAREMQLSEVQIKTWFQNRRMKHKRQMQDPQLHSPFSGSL

Experiment [22] addresses T2, VENTX (Homo sapiens, UniProt O95231 78-163).
T2 sequence: T1 sequence with Q44R

Experiment [23] concerns the target T3, VENTX (Homo sapiens, UniProt O95231 78-163, Y115F).
T3 sequence: T1 sequence with Y38F, Q44R

Experiment [24] has as its target CRX (Homo sapiens, UniProt O43186 26-111, R41L).
Experiment [25] addresses ALX4 (Homo sapiens, UniProt Q9H161 200-286, Q225E).

Chain of HOXC9 (Homo sapiens, UniProt P31274 178-260, R222W) (P31274 178-260 R222W): as the sequence (P31274 178-260 R193K) above, with K16R, R45W counted along it
Chain of HOXD13 (Homo sapiens, UniProt P35453 263-343, T313R) (P35453 263-343 T313R): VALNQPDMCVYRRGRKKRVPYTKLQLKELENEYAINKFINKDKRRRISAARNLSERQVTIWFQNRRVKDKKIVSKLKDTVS
Chain of HOXC9 (Homo sapiens, UniProt P31274 178-260) (P31274 178-260): as the sequence (P31274 178-260 R193K) above, with K16R counted along it
Chain of HOXC9 (Homo sapiens, UniProt P31274 178-260, K195R) (P31274 178-260 K195R): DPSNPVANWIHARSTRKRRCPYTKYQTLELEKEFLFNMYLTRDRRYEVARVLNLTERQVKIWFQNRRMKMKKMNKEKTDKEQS
Chain of HOXC10 (Homo sapiens, UniProt Q9NYD6 254-340) (Q9NYD6 254-340): as the sequence (Q9NYD6 254-340 K271E) above, with E18K counted along it
Chain of HOXD13 (Homo sapiens, UniProt P35453 263-343, T313A) (P35453 263-343 T313A): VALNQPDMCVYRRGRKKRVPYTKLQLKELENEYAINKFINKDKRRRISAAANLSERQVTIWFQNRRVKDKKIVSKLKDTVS
Chain of HOXD13 (Homo sapiens, UniProt P35453 263-343) (P35453 263-343): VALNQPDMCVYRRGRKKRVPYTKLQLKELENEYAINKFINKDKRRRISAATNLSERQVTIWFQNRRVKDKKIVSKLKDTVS
Chain of HOXB9 (Homo sapiens, UniProt P17482 171-250, T197M) (P17482 171-250 T197M): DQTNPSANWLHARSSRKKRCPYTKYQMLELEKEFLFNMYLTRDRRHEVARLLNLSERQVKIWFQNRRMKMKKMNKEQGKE
Chain of ALX4 (Q9H161 200-286 Q225E): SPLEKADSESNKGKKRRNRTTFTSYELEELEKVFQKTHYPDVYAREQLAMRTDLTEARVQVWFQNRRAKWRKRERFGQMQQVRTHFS
Chain of HOXA7 (Homo sapiens, UniProt P31268 116-202, W177C) (P31268 116-202 W177C): as the sequence (P31268 116-202) above, with W62C counted along it
Chain of HOXB6 (Homo sapiens, UniProt P17509 132-218) (P17509 132-218): as the sequence (P17509 132-218 K202E) above, with E71K counted along it
Chain of CRX (O43186 26-111 R41L): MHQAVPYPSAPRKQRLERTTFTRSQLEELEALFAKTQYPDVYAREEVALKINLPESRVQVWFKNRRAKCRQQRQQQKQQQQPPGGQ

CCATTAAA: the binding signal is 10.1 upbm affinity estimate (log intensity, higher = more binding, comparable within an allelic series) in experiment [1]; 13 upbm affinity estimate (log intensity, higher = more binding, comparable within an allelic series) in experiment [2]; 11.5 upbm affinity estimate (log intensity, higher = more binding, comparable within an allelic series) in experiment [3]; 12.5 upbm affinity estimate (log intensity, higher = more binding, comparable within an allelic series) in [4]; 9.87 upbm affinity estimate (log intensity, higher = more binding, comparable within an allelic series) in experiment [5]; 12.4 upbm affinity estimate (log intensity, higher = more binding, comparable within an allelic series) in [6]. For the same sequence, the binding signal was 13.1 upbm affinity estimate (log intensity, higher = more binding, comparable within an allelic series) in [7]; 10.6 upbm affinity estimate (log intensity, higher = more binding, comparable within an allelic series) in [8]; 13 upbm affinity estimate (log intensity, higher = more binding, comparable within an allelic series) in [9]; 11.9 upbm affinity estimate (log intensity, higher = more binding, comparable within an allelic series) in [10]; 12.2 upbm affinity estimate (log intensity, higher = more binding, comparable within an allelic series) in experiment [11]; 12.2 upbm affinity estimate (log intensity, higher = more binding, comparable within an allelic series) in [12]. The binding signal in experiment [13] was 11.6 upbm affinity estimate (log intensity, higher = more binding, comparable within an allelic series); in [14] it was 12.2 upbm affinity estimate (log intensity, higher = more binding, comparable within an allelic series); in experiment [15], 11.1 upbm affinity estimate (log intensity, higher = more binding, comparable within an allelic series); in experiment [16], 11.9 upbm affinity estimate (log intensity, higher = more binding, comparable within an allelic series); in experiment [17], 8.59 upbm affinity estimate (log intensity, higher = more binding, comparable within an allelic series); in experiment [18] it was 10.9 upbm affinity estimate (log intensity, higher = more binding, comparable within an allelic series). Further, the binding signal was 11.8 upbm affinity estimate (log intensity, higher = more binding, comparable within an allelic series) in [19] and 12 upbm affinity estimate (log intensity, higher = more binding, comparable within an allelic series) in experiment [20].

As for CTAATCGC, the binding signal in [21] is 11.2 upbm affinity estimate (log intensity, higher = more binding, comparable within an allelic series); in experiment [22] it was 12.3 upbm affinity estimate (log intensity, higher = more binding, comparable within an allelic series); in experiment [23], 11.3 upbm affinity estimate (log intensity, higher = more binding, comparable within an allelic series); in experiment [24], 11.6 upbm affinity estimate (log intensity, higher = more binding, comparable within an allelic series).

For the sequence ATTTATTA, the binding signal in experiment [1] was 10.1 upbm affinity estimate (log intensity, higher = more binding, comparable within an allelic series); in [2], 12.7 upbm affinity estimate (log intensity, higher = more binding, comparable within an allelic series); in experiment [4] it was 12.5 upbm affinity estimate (log intensity, higher = more binding, comparable within an allelic series); in experiment [5], 10 upbm affinity estimate (log intensity, higher = more binding, comparable within an allelic series); in experiment [6] it was 12 upbm affinity estimate (log intensity, higher = more binding, comparable within an allelic series); in experiment [7], 12.8 upbm affinity estimate (log intensity, higher = more binding, comparable within an allelic series). In addition, the binding signal in experiment [8] is 10.9 upbm affinity estimate (log intensity, higher = more binding, comparable within an allelic series); in [9] it was 12.7 upbm affinity estimate (log intensity, higher = more binding, comparable within an allelic series); in experiment [10], 12 upbm affinity estimate (log intensity, higher = more binding, comparable within an allelic series); in experiment [11], 12 upbm affinity estimate (log intensity, higher = more binding, comparable within an allelic series); in experiment [13] it was 11.8 upbm affinity estimate (log intensity, higher = more binding, comparable within an allelic series); in experiment [14], 11.7 upbm affinity estimate (log intensity, higher = more binding, comparable within an allelic series). Also, the binding signal in experiment [15] is 11.3 upbm affinity estimate (log intensity, higher = more binding, comparable within an allelic series).

For the sequence CAATAAAA, the binding signal was 10.1 upbm affinity estimate (log intensity, higher = more binding, comparable within an allelic series) in experiment [1]; 13.2 upbm affinity estimate (log intensity, higher = more binding, comparable within an allelic series) in experiment [2]; 12.9 upbm affinity estimate (log intensity, higher = more binding, comparable within an allelic series) in [4]; 11.2 upbm affinity estimate (log intensity, higher = more binding, comparable within an allelic series) in [25]; 12.7 upbm affinity estimate (log intensity, higher = more binding, comparable within an allelic series) in experiment [6]; 13.2 upbm affinity estimate (log intensity, higher = more binding, comparable within an allelic series) in experiment [7]. Moreover, the binding signal was 11.2 upbm affinity estimate (log intensity, higher = more binding, comparable within an allelic series) in experiment [8]; 13.2 upbm affinity estimate (log intensity, higher = more binding, comparable within an allelic series) in experiment [9]; 12.5 upbm affinity estimate (log intensity, higher = more binding, comparable within an allelic series) in experiment [10]; 12.5 upbm affinity estimate (log intensity, higher = more binding, comparable within an allelic series) in [11]; 12.3 upbm affinity estimate (log intensity, higher = more binding, comparable within an allelic series) in experiment [13]; 12.4 upbm affinity estimate (log intensity, higher = more binding, comparable within an allelic series) in experiment [14]. Also, the binding signal in experiment [15] is 11.7 upbm affinity estimate (log intensity, higher = more binding, comparable within an allelic series).

Take ATTTATTG: the binding signal was 9.87 upbm affinity estimate (log intensity, higher = more binding, comparable within an allelic series) in [1]; 12.5 upbm affinity estimate (log intensity, higher = more binding, comparable within an allelic series) in experiment [2]; 12.4 upbm affinity estimate (log intensity, higher = more binding, comparable within an allelic series) in [4]; 11.2 upbm affinity estimate (log intensity, higher = more binding, comparable within an allelic series) in experiment [25]; 11.9 upbm affinity estimate (log intensity, higher = more binding, comparable within an allelic series) in experiment [6]; 12.7 upbm affinity estimate (log intensity, higher = more binding, comparable within an allelic series) in [7]. For the same sequence, the binding signal in [8] is 10.9 upbm affinity estimate (log intensity, higher = more binding, comparable within an allelic series); in [9] it was 12.6 upbm affinity estimate (log intensity, higher = more binding, comparable within an allelic series); in experiment [10], 12.2 upbm affinity estimate (log intensity, higher = more binding, comparable within an allelic series); in experiment [11], 11.7 upbm affinity estimate (log intensity, higher = more binding, comparable within an allelic series); in experiment [13] it was 12 upbm affinity estimate (log intensity, higher = more binding, comparable within an allelic series); in experiment [14] it was 11.6 upbm affinity estimate (log intensity, higher = more binding, comparable within an allelic series). The binding signal in [15] was 11.2 upbm affinity estimate (log intensity, higher = more binding, comparable within an allelic series).
